# Data published in publication PMC5540273 (PLoS ONE, 2017).
# How the values were obtained:
# Conditions in all cases: concentration: 1 μM, replicates: in singlicate; n = 1
# BIKE = system: T1, BIKE
# T1 construct: gene BMP2K
# BLK = system: BLK
# BMPR1A = system: BMPR1A
# BMPR1B = system: BMPR1B
# BMPR2 = system: BMPR2
# BMX = system: BMX
# BRAF = system: BRAF
# BRK = system: T2, BRK
# T2 construct: gene PTK6
# BRSK1 = system: BRSK1
# BRSK2 = system: BRSK2
# BTK = system: BTK
# BUB1 = system: BUB1
# CAMK1B = system: CAMK1B
# CAMK1D = system: CAMK1D
# CAMK1G = system: CAMK1G
# CAMK1 = system: CAMK1
# CAMK2A = system: CAMK2A
# CAMK2B = system: CAMK2B
# CAMK2D = system: CAMK2D
# CAMK2G = system: CAMK2G
# 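Note: KINOMEscan kinase panel screen.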
SMILES,%Inh (BIKE) [%],%Inh (BLK) [%],%Inh (BMPR1A) [%],%Inh (BMPR1B) [%],%Inh (BMPR2) [%],%Inh (BMX) [%],%Inh (BRAF) [%],%Inh (BRK) [%],%Inh (BRSK1) [%],%Inh (BRSK2) [%],%Inh (BTK) [%],%Inh (BUB1) [%],%Inh (CAMK1B) [%],%Inh (CAMK1D) [%],%Inh (CAMK1G) [%],%Inh (CAMK1) [%],%Inh (CAMK2A) [%],%Inh (CAMK2B) [%],%Inh (CAMK2D) [%],%Inh (CAMK2G) [%]
CNc1nc(-c2ccc3c(N)n[nH]c3c2)cc(N2C[C@@H](C(=O)Nc3ccccc3)CC[C@H]2C)n1 [GSK2298859],36,0,0,0,0,15,0,9,0,21,0,22,6,25,6,28,87,82,21,21
CCCCc1nn2ncccc2c1-c1ccnc(NC2CC2)n1 [GW684374],23,0,0,0,0,4,7,0,0,0,0,91.3,12,5,9,9,0,0,12,7
COC(=O)C(Cc1ccccc1)NC(=O)NC1CCN(c2ccnc(Nc3ccc(F)cc3)n2)C1 (centres unmarked) [GSK1379714],17,10,0,0,22,29,0,12,0,0,30,32,34,4,9,2,0,0,8,24
CCn1c(-c2ccccc2)nc2cnccc21 [SB-733416],28,0,0,0,10,0,49,27,0,1,0,2,44,8,0,0,0,0,0,0
Cc1c(Cn2c3ccccc3n3c(=O)cc(N4CCOCC4)nc23)cccc1C(F)(F)F [GSK2306394],7,34,0,0,0,0,8,3,0,0,0,3,13,20,0,5,0,0,9,7
Cc1nccc(-c2c(-c3ccc(F)cc3)ncn2CCCN2CCOCC2)n1.Cl [SB-282975],15,12,26,8,41,31,10,13,0,17,6,0,0,0,0,0,0,0,7,0
Cc1ccc(NC(=O)Nc2ccccc2F)cc1-c1ccc(C(=O)Nc2ccncc2)cc1 [GSK1398477],28,51,7,0,0,29,20,34,15,13,0,0,59,33,16,29,0,0,14,37
Cn1cncc1-c1cc2c(Nc3ccc(OCc4ccccc4)cc3)ncnc2cn1 [GW281179],4,27,13,0,8,1,0,19,0,2,0,34,25,14,0,20,0,0,12,36
CS(=O)(=O)Cc1ccc(Nc2nccc(-c3c(-c4cccc(NC(=O)C5CCCCC5)c4)nn4ncccc34)n2)cc1 [GSK350559],1,0,0,19,24,37,20,2,0,0,0,98.7,0,0,0,0,15,8,0,0
COc1ccc(CSc2nnc(-c3ccc4c(c3)CCO4)o2)cc1,0,0,0,0,0,0,0,0,0,0,0,0,0,0,9,0,0,0,0,0
